# Bioassay records as filed in PubChem BioAssay.
# An excerpt weighted towards active compounds, which were near 2% of everything screened.
# PERK inhibitor – inhibitors of human PERK kinase; Q9NZJ5; CHO PERK-DD fusion, SEAP luminescence translation reporter; inhibition, % at 5.6 µM; 220,000 compounds, 0.17% hits;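 active means inhibition above the mean inhibition of all tested compounds plus 3 SD, set separately per screening campaign, cut at about 2.9% in these data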;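 further: PERK kinase domain activated by AP20187 dimerizer at 100 nM; 0% = DMSO with dimerizer and 100% = rapamycin at 8.4 µM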
# eIF4E 4G PPI – blocks eIF4E binding to eIF4G; AID 782; TR-FRET eIF4E-eIF4GI(517-606) binding, 2 h; 220,000 compounds, 0.37% hits; inhibition, % at 21.7 µM;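 active means inhibition above about 30%, limit read from the data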;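 further: 0% = full FRET control wells and 100% = background wells lacking eIF4GI fragment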
# INS promoter inh – TRM-6 insulin promoter activity inhibition; 130,000 compounds, 0.9% hits; inhibition, % at 2 µM; TRM-6 cells (human fetal islet line), insulin promoter-eGFP reporter, imaging; reporter expression induced with tamoxifen;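 active means inhibition above the mean plus 3 SD, with well images judged a real hit on visual review, cut at about 60% in these data, passing the limit was not always enough; inconclusive means inhibition over the cutoff but images rejected on review; inactive means inhibition not above the cutoff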
# Autophagy mod – alters autophagy in cells; 190,000 compounds, 0.98% hits; AID 463193; MEF GFP-LC3 puncta imaging; test concentration mostly 10 µM; calls only at 10 µM (by protocol);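 active means percentage of spot-positive cells more than 3 SD above its plate mean, without a fluorescence outlier flag or 80% toxicity; inconclusive means no clear call, values can overlap the other calls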;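 further: spot-positive cell cutoff set from DMSO-treated cells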
# Ins promoter up – MIN6 insulin promoter up-regulation; MIN6 insulin promoter-GFP reporter, high-content imaging; hits give high values; z-score at 5 µM; 190,000 compounds, 0.3% hits;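 active means z-score above 3 at 5 µM with at least 500 cells counted in the well; inconclusive means wells under 500 cells, flagged as cytotoxic or low count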
# An asterisk follows results filed as active; i = inactive; ? = inconclusive; nt = no result shown; + = active, no number.
SMILES,PERK inhibitor,eIF4E 4G PPI,INS promoter inh,Autophagy mod,Ins promoter up
NC(=O)c1ccc(C(F)(F)F)n(Cc2cccc(Cl)c2)c1=O,-0.3,1.6,nt,i,-0.29
COc1ccc(OC)c(NC(=O)Cc2coc3ccc4ccccc4c23)c1,-0.9,-8.2,6.7,i,-0.13
CCN(CC)c1ccc(NC(=O)C2CC(=O)N(Cc3ccccc3)C2)cc1 (centres undefined),-0.4,12.1,38.1,i,0.33
Cc1nc(Nc2ccc3c(c2)OCO3)c2oc3ccccc3c2n1,-0.8,-12.0,81.8*,i,-0.48
O=C(CSc1n[nH]c(-c2ccccc2Br)n1)NCCN1C(=O)CSC1=O,1.0,-6.0,-194.1,i,0.16
CCC(CC)C1=NN2C(=N)/C(=C\c3cc(C)n(-c4cccc(C)c4)c3C)C(=O)N=C2S1,1.4,1.7,36.1,+,0.38
O=c1c2ccccc2sn1-c1cc(S(=O)(=O)N2CCOCC2)ccc1N1CCCC1,-0.7,55.6*,-53.9,i,nt
COc1ccc(/C=C/C(=O)N2CCN(c3ccccn3)CC2)c2ccccc12,-1.2,-3.9,-27.8,i,-0.15
COc1ccc(N(CCN2C(=O)c3ccccc3C2=O)C(=O)c2cccc([N+](=O)[O-])c2)cc1,-0.1,0.7,nt,i,3.09*
CC(C)Nc1nc(NC(C)C)nc(OCCOC(=O)Nc2ccccc2)n1,-0.2,-11.4,nt,i,-0.66
COCCNC(=O)CCCn1c(=O)c2ccccc2n(CC(=O)NCCC2=CCCCC2)c1=O,-0.4,-5.4,nt,i,-0.48
Cc1cccc(NC(=S)NC(=O)/C=C/c2ccco2)c1,-0.6,0.5,nt,+,1.23
O=C(CSc1nc2ccccc2o1)NCc1ccc2c(c1)OCO2,0.9,-6.5,nt,nt,0.63
Cc1ccc(-n2c(=O)c3sccc3n(CC(=O)NCc3ccco3)c2=O)cc1,-0.5,0.7,1.3,i,1.16
O=C(Nc1ccc(S(=O)(=O)Nc2ncccn2)cc1)c1ccc(Br)s1,0.4,0.5,30.9,i,nt
O=C(COc1ccccc1[N+](=O)[O-])N(Cc1ccccc1)c1ccccn1,0.5,-3.4,nt,i,-0.11
CCOC(=O)c1ccc2c(c1)nc(SCC(=O)c1cc3ccccc3o1)n2CC,-0.7,40.4*,5.6,i,nt
CC(=O)Nc1ccc(S(=O)(=O)Nc2ccc(=O)n(Cc3ccc(Cl)c(Cl)c3)c2)cc1,0.1,-3.4,nt,i,-0.71
Cc1ccccc1NC(=O)Cc1nc(CSc2nnc(-c3ccc4c(c3)OCO4)o2)cs1,-0.5,-4.3,-42.9,i,nt
Cc1ccc(-n2ncc(C(=O)Nc3cc(Cl)cc(Cl)c3)c2C2CCNCC2)cc1C,0.1,-2.1,nt,+,?
O=C(Cn1cnc2c(oc3ccccc32)c1=O)NCc1ccco1,0.1,0.6,81.8*,i,1.22
Cc1cccc(/C=N/n2c(-c3ccco3)n[nH]c2=S)c1,3.5*,13.9,nt,nt,0.43
C=CCNC(=O)c1c2c(nc3ccccc13)-c1ccccc1CC2,-0.2,-1.6,-18.2,i,4.54*
O=C(NNc1nc2ccccc2s1)C1CC1,3.6*,-5.3,nt,i,0.06
CCn1ccnc1CN(C)Cc1cn(-c2ccccc2)nc1-c1ccc(OC)cc1F,0.8,-2.3,-38.9,i,nt
SMILES,PERK inhibitor,eIF4E 4G PPI,INS promoter inh,Autophagy mod,Ins promoter up
FC(F)(F)c1ccccc1-n1c(CN2CCCCC2)n[nH]c1=S,1.4,85.0*,nt,nt,0.39
CCOc1ccc(-c2c[n+]3c(n2-c2ccccc2)CCCCC3)cc1,0.2,-1.9,nt,i,?
Cc1ccc(S(=O)(=O)N2CCC[C@H]2C(=O)OC(C)C(=O)Nc2ncc(Cl)cc2Cl)cc1 (some centres undefined),0.5,5.0,2.9,i,0.42
Cc1[nH][nH]c(=O)c1C(c1cc2c(cc1Br)OCO2)c1c(C)[nH][nH]c1=O,0.4,1.9,66.7*,i,-0.72
CC(C)(C)c1ccc(C(=O)Nc2cccc([N+](=O)[O-])c2)cc1,-0.1,-1.9,72.4*,i,-1.22
O=C(Nc1ccccc1)N1CC=C(c2ccccc2)CC1,0.6,-5.6,75.0*,i,-0.82
COC(=O)Cn1ncc(N2C3CC(CC(C)(C)C3)C2C)c(Cl)c1=O (centres undefined),-0.9,-3.1,-2.7,i,0.86
CCC(C(=O)c1ccccc1)P(=O)(NN)c1ccccc1 (centres undefined),-1.8,-6.2,nt,nt,0.26
Clc1ccc2c(N/N=C/c3cccc(Br)c3)ccnc2c1,-0.1,5.9,73.0*,i,-1.45
